Experimental findings from PubChem BioAssay (NCI) are described below.

Test systems include NCI-H23 lung; NCI-H226 lung; NCI-H322M lung; HOP-62 NSCLC; NCI-H460 lung; HOP-92 NSCLC; NCI-H522 lung; A549/ATCC NSCLC; 786-0 renal; COLO 205 colon.
Test in all cases: NCI-60 one-dose screen, 48 h (100 = growth as untreated, 0 = no growth, -100 = all killed)
Holding throughout (details): 10 µM unless noted

About 83,000 compounds went through this panel and 20% of them were active in at least one assay; those are over-represented in the sample as a whole.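 Cells were grown in 96-well plates and exposed to the test compound at a single concentration for 48 hours; results are reported as percent growth, with values below 10 considered active.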 A number with no mark means an inactive call. Active and inactive are the calls of the source.

Take `O=C(Oc1ccc(Cl)cc1[N+](=O)[O-])Oc1ccc(Cl)cc1[N+](=O)[O-]`: the growth was 105% with NCI-H23 lung; 117% in the assay with NCI-H226 lung; 122% in the assay with NCI-H322M lung; 113% with HOP-62 NSCLC; 111% with NCI-H460 lung; 93.4% in the assay on HOP-92 NSCLC. Moreover, the growth was 104% in the assay with NCI-H522 lung, 99.2% with A549/ATCC NSCLC, 119% with 786-0 renal and 122% with COLO 205 colon.

On to `Cc1ccccc1OC(=O)c1cccc(Cl)c1`, for which the growth is 108% with NCI-H23 lung; 108% with NCI-H226 lung; 114% with NCI-H322M lung; 145% in the assay on HOP-62 NSCLC; 109% in the assay with NCI-H460 lung; 101% in the assay on HOP-92 NSCLC. Further, the growth is 95.5% in the assay on NCI-H522 lung, 102% in the assay on A549/ATCC NSCLC, 112% in the assay with 786-0 renal and 129% in the assay on COLO 205 colon.

Consider `Oc1c(CNCCNCc2cc(Cl)cc(Cc3ccccc3)c2O)cc(Cl)cc1Cc1ccccc1`, for which the growth with NCI-H23 lung is 17.4%; with NCI-H226 lung, 9.76% (active); with NCI-H322M lung it was 23.4%; with HOP-62 NSCLC it was 19.4%; with NCI-H460 lung, 8.13% (active); with HOP-92 NSCLC, 45.1%. In addition, the growth in the assay on NCI-H522 lung was 43.7%; in the assay with A549/ATCC NSCLC, 13.9%; with 786-0 renal it was -3.97% (active); with COLO 205 colon, 8.84% (active).

As for `NC(=S)Cc1ccccc1`, the growth in the assay with NCI-H23 lung was 102%; in the assay with NCI-H226 lung it was 96.8%; in the assay on NCI-H322M lung, 98.3%; with HOP-62 NSCLC, 98.1%; in the assay on NCI-H460 lung, 106%; in the assay on HOP-92 NSCLC it was 108%. The growth in the assay with NCI-H522 lung was 92%; in the assay on A549/ATCC NSCLC it was 99.7%; with 786-0 renal, 99.6%; with COLO 205 colon it was 108%.

For the compound `COc1c(B(O)O)cccc1-c1nc2ccc3[nH]ncc3c2c2c1CCC2`, the growth in the assay on NCI-H23 lung was 75.5%; in the assay on NCI-H226 lung it was 68.3%; in the assay on NCI-H322M lung, 57.6%; in the assay with HOP-62 NSCLC, 48.7%; in the assay on NCI-H460 lung, 47.9%; with HOP-92 NSCLC, 72.1%. Besides, the growth was 62.7% in the assay with NCI-H522 lung, 60.2% in the assay with A549/ATCC NSCLC, 55.7% in the assay with 786-0 renal and 66.2% in the assay with COLO 205 colon.

On to `CC(C)=CC/C=C(/C)[C@H]1CC[C@]2(C)[C@@H]1CC[C@@H]1[C@@]3(C)CCCNC(C)(C)[C@@H]3CC[C@]12C`, for which the growth is -61.7% [100 µM] (active) in the assay on NCI-H23 lung; -49.5% [100 µM] (active) with NCI-H226 lung; -99.4% [100 µM] (active) in the assay with NCI-H322M lung; -48.3% [100 µM] (active) in the assay with HOP-62 NSCLC; -74.2% [100 µM] (active) with NCI-H460 lung; -56.6% [100 µM] (active) with HOP-92 NSCLC. Besides, the growth in the assay with NCI-H522 lung was -59.3% [100 µM] (active); in the assay on A549/ATCC NSCLC, -51.8% [100 µM] (active); with 786-0 renal it was -56.2% [100 µM] (active); in the assay with COLO 205 colon, -62.4% [100 µM] (active).

Regarding `C[n+]1cccc(NC(=O)c2ccc3ccc4ccc(C(=O)Nc5ccc[n+](C)c5)nc4c3n2)c1`, the growth in the assay with NCI-H23 lung is 32.3%; in the assay with NCI-H226 lung, 5.55% (active); with NCI-H322M lung, 37.3%; in the assay on HOP-62 NSCLC it was 21.3%; in the assay with NCI-H460 lung, -7.42% (active); in the assay on HOP-92 NSCLC it was 57.5%. Moreover, the growth is -19% (active) with NCI-H522 lung, -3.45% (active) with A549/ATCC NSCLC, 76.2% with 786-0 renal and 75.3% with COLO 205 colon.

For `CC1=CC[C@@H]2C(C)(C)[C@@H](O)CC[C@@]2(C)[C@@H]1COc1ccc2ccc(=O)oc2c1`, the growth in the assay on NCI-H23 lung was 74.7%; in the assay with NCI-H226 lung it was 38.2%; in the assay on NCI-H322M lung, 91.1%; in the assay with HOP-62 NSCLC it was 67.2%; in the assay on NCI-H460 lung, 88.6%; in the assay on HOP-92 NSCLC it was 51.3%. For the same compound, the growth with NCI-H522 lung was 25.9%; in the assay on A549/ATCC NSCLC it was 43%; in the assay with 786-0 renal it was 92.9%; in the assay with COLO 205 colon, 55.3%.

For the compound `Cc1ccc(Oc2c(/C=N/NC(=O)Cn3c(=O)sc4ccccc43)c(C)nn2-c2ccccc2)cc1`, the growth is 50.6% in the assay on NCI-H23 lung; 62% in the assay with NCI-H226 lung; 67.3% in the assay on NCI-H322M lung; 71.5% in the assay on HOP-62 NSCLC; 52% in the assay with NCI-H460 lung; 46.1% with HOP-92 NSCLC. In addition, the growth in the assay on NCI-H522 lung is 46.7%; with A549/ATCC NSCLC it was 32.8%; in the assay with 786-0 renal it was 80.9%; in the assay on COLO 205 colon, 42.4%.

As for `CC(=O)Nc1ccc2nc3ccc(NC(C)=O)cc3[n+](-c3ccccc3)c2c1`, the growth was 104% with NCI-H23 lung; 127% in the assay with NCI-H226 lung; 109% in the assay with NCI-H322M lung; 103% in the assay on HOP-62 NSCLC; 108% in the assay with NCI-H460 lung; 136% in the assay with HOP-92 NSCLC. Besides, the growth was 88% in the assay with NCI-H522 lung, 106% in the assay with A549/ATCC NSCLC, 102% in the assay with 786-0 renal and 109% in the assay on COLO 205 colon.

For `O=C(N=c1n(-c2ccccc2)nc2n1CCN2C1=NCCN1)c1ccc(Cl)cc1`, the growth in the assay with NCI-H23 lung is 86.9%; in the assay with NCI-H226 lung it was 93.3%; in the assay on NCI-H322M lung, 91.2%; in the assay with HOP-62 NSCLC, 91.6%; in the assay on NCI-H460 lung, 77.3%; in the assay on HOP-92 NSCLC it was 61%. In addition, the growth with NCI-H522 lung was 95.9%; in the assay with A549/ATCC NSCLC, 83.4%; in the assay on 786-0 renal, 104%; in the assay with COLO 205 colon, 62.2%.
